Assay results as given in PubChem BioAssay AID1159580 (chemical genetic matrix, 2015).
Values joined by “and” are separate entries in the source; they are usually repeats but may differ in a detail not shown here. Equal values may be shown once. The campaign covered roughly 5,500 compounds. About 2,000 (36%) were called active. About 18% were inconclusive and are not listed. Cut-off read from the data, not from the text of the source: active = normalized growth mostly below about 0.91 (no sharp cut-off); inconclusive = no clear call, values can overlap the other calls; inactive = mostly above about 0.92. Some of the results follow.

Test: chemical genetic growth profiling, strain panel (AID 1159580);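 note: tested at 20 µM; growth read once vehicle control cultures reached saturation at 30 °C; 1 = growth at the plate median or of vehicle wells; lower values mean less growth of the strain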
Conditions: S. cerevisiae deletion strains, growth OD

Measured: normalized growth

CC(C)NCC(O)COc1cccc2ccccc12 (stereo unspecified)
inactive: locus YAL013W, strain DEP1, hits give low values 1.01 | locus YAL021C, strain ccr4, hits give low values 0.971 | locus YAL026C, strain drs2, hits give low values 1.03 | locus YAL030W, strain snc1, hits give low values 1.02 | locus YAL040C, strain CLN3, hits give low values 1.01 and 0.981 | locus YBL061C, strain skt5, hits give low values 1.01 | locus YBR009C, strain hhf1, hits give low values 1 | locus YBR023C, strain chs3, hits give low values 1.01 | locus YBR171W, strain sec66, hits give low values 1.01 | locus YBR231C, strain swc5, hits give low values 1.02 | locus YBR279W, strain paf1, hits give low values 1.01 | locus YCL011C, strain gbp2, hits give low values 1.01 | locus YCL016C, strain dcc1, hits give low values 0.995 | locus YCL061C, strain MRC1 (second series), hits give low values 1 and 1.02 | locus YCL061C, strain MRC1, hits give low values 1.02 | locus YCL069W, strain vba3, hits give low values 1.01 | locus YCR088W, strain abp1, hits give low values 1.01 | locus YDL005C, strain med2, hits give low values 1.01 | locus YDL040C, strain nat1, hits give low values 1.01 | locus YDR001C, strain nth1, hits give low values 1.02 | locus YDR069C, strain doa4, hits give low values 1.01 | locus YDR137W, strain rgp1, hits give low values 1.02 | locus YDR150W, strain NUM1, hits give low values 1 | locus YDR159W, strain sac3, hits give low values 0.992 | locus YDR195W, strain ref2 1.02 | locus YDR297W, strain sur2, hits give low values 1.01 | locus YDR334W, strain swr1, hits give low values 1.04 | locus YDR335W, strain msn5, hits give low values 1.01 | locus YDR363W, strain ESC2, hits give low values 1.01 and 0.959 | locus YDR392W, strain spt3, hits give low values 1.02 | locus YEL003W, strain gim4, hits give low values 1.03 | locus YEL037C, strain rad23, hits give low values 1.01 | locus YEL061C, strain CIN8 (second series), hits give low values 1.02 | locus YER002W, strain NOP16, hits give low values 0.992 and 1.01 | locus YER015W, strain faa2, hits give low values 1.01 | locus YER016W, strain bim1, hits give low values 1.01 | locus YER111C, strain swi4, hits give low values 1.03 | locus YER155C, strain BEM2 (second series), hits give low values 1.05 | locus YFR010W, strain ubp6, hits give low values 1.02 | locus YGL167C, strain pmr1, hits give low values 1.02 | locus YGL173C, strain kem1, hits give low values 1.01 | locus YGL227W, strain vid30, hits give low values 1 | locus YGL240W, strain doc1, hits give low values 1.02 | locus YGL253W, strain hxk2, hits give low values 1.02 | locus YGR078C, strain PAC10, hits give low values 1.02 and 1.01 | locus YGR229C, strain SMI1, hits give low values 1.08 | locus YHR013C, strain ard1, hits give low values 0.965 | locus YHR027C, strain rpn1, hits give low values 1.01 | locus YHR030C, strain SLT2, hits give low values 1.01 | locus YHR079C, strain IRE1, hits give low values 1.02 | locus YHR142W, strain chs7, hits give low values 1.05 | locus YJL092W, strain hpr5, hits give low values 1.01 | locus YJL095W, strain BCK1 (second series), hits give low values 1 | locus YJL095W, strain BCK1, hits give low values 0.967 | locus YJL115W, strain asf1, hits give low values 1.01 | locus YJL129C, strain trk1, hits give low values 1.01 | locus YJL154C, strain vps35, hits give low values 1.01 | locus YJL164C, strain tpk1, hits give low values 0.997 | locus YJL166W, strain qcr8, hits give low values 1.01 | locus YJR066W, strain TOR1, hits give low values 0.996 | locus YJR075W, strain HOC1, hits give low values 1.01 and 1 | locus YKL160W, strain elf1, hits give low values 1.01 | locus YKR026C, strain gcn3, hits give low values 1.01 | locus YKR091W, strain srl3, hits give low values 1.02 | locus YLL001W, strain dnm1, hits give low values 1.02 | locus YLL026W, hits give low values 1.01 | locus YLL041C, strain sdh2, hits give low values 1.01 | locus YLR027C, strain aat2, hits give low values 1.01 | locus YLR113W, strain HOG1, hits give low values 0.976 | locus YLR221C, strain rsa3, hits give low values 0.972 | locus YLR258W, strain gsy2, hits give low values 1 | locus YLR262C, strain YPT6 (second series), hits give low values 1 | locus YLR320W, strain mms22, hits give low values 0.997 | locus YLR342W, strain FKS1, hits give low values 1.01 | locus YLR357W, strain rsc2, hits give low values 1.07 | locus YLR370C, strain arc18, hits give low values 1.01 | locus YLR384C, strain iki3, hits give low values 1.01 | locus YML120C, strain ndi1, hits give low values 1.01 | locus YMR058W, strain fet3, hits give low values 1.02 | locus YMR125W, strain sto1, hits give low values 1.07 | locus YMR129W, hits give low values 1.01 | locus YMR205C, strain PFK2, hits give low values 1.02 | locus YMR231W, strain pep5, hits give low values 1.01 | locus YMR263W, strain SAP30, hits give low values 1 | locus YMR307W, strain GAS1, hits give low values 1.01 | locus YNL071W, strain lat1, hits give low values 1.01 | locus YNL128W, strain TEP1, hits give low values 0.995 | locus YNL175C, strain NOP13, hits give low values 1.02 and 1.01 | locus YNL183C, strain NPR1, hits give low values 1.01 | locus YNL197C, strain WHI3, hits give low values 1 and 1.01 | locus YNL209W, strain ssb2, hits give low values 1 | locus YNL224C, strain SQS1, hits give low values 1.01 and 1.02 | locus YNL248C, strain rpa49, hits give low values 1.04 | locus YNL322C, strain KRE1 (second series), hits give low values 1 | locus YNL322C, strain KRE1, hits give low values 1.01 | locus YNR049C, strain mso1, hits give low values 1.01 | locus YOR001W, strain rrp6, hits give low values 1.02 | locus YOR070C, strain gyp1, hits give low values 1.01 | locus YOR080W, strain dia2, hits give low values 1.02 | locus YOR083W, strain WHI5 (second series), hits give low values 1.02 and 0.993 | locus YOR083W, strain WHI5, hits give low values 1.01 | locus YOR106W, strain vam3, hits give low values 1.03 | locus YOR231W, strain MKK1, hits give low values 1.01 | locus YOR265W, strain rbl2, hits give low values 1.02 | locus YOR270C, strain vph1, hits give low values 1.06 | locus YOR290C, strain snf2, hits give low values 1.01 | locus YPL051W, strain arl3, hits give low values 1 | locus YPL078C, strain atp4, hits give low values 1.06 | locus YPL106C, strain sse1, hits give low values 0.985 | locus YPL240C, strain hsp82, hits give low values 0.993 | locus YPL256C, strain CLN2, hits give low values 1.02
